This note sets out measurements from PubChem BioAssay (NCATS).

Molecules are shown by their SMILES. Results filed as inconclusive are left out. Values without a mark were called inactive. Active and inactive are the calls of the source. Calls follow the shape of the dose curve; as a rule, active = well fitted cell-killing curve with a large enough effect; inconclusive = small, poorly fitted or top-dose-only effect, or effect the other way; inactive = no such curve, though single readings can be large or run the other way.

Experiment [1] can be described thus: Quantitative High-Throughput drug screen in 47 multiple myeloma cell lines against the NCATS MIPE library collection: MM1S_ATCC cell viability assay (AID 1918980). Also: nearly all actives have a fitted effect of over 45% in size. The method in brief:
(§1)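 Viability after 48 h drug exposure was measured as ATP-dependent luminescence. Cells, 500 per well, sat at 37 °C under 5% CO2; DMSO wells set 100%, media-only wells 0%.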

The nature of experiment [2]: Quantitative High-Throughput drug screen in 47 multiple myeloma cell lines against the NCATS MIPE library collection: MM1R_ATCC cell viability assay (AID 1918981). Also: nearly all actives have a fitted effect of over 35% in size. A digest of the protocol:
as §1

Experiment [3] can be described thus: Quantitative High-Throughput drug screen in 47 multiple myeloma cell lines against the NCATS MIPE library collection: KMS28PE_JCRB cell viability assay (AID 1918983). Also: nearly all actives have a fitted effect of over 35% in size. The method in brief: as §1
Experiment [4] can be described thus: Quantitative High-Throughput drug screen in 47 multiple myeloma cell lines against the NCATS MIPE library collection: L363_DSMZ cell viability assay (AID 1918984). Also: nearly all actives have a fitted effect of over 40% in size. A digest of the protocol: as §1
The nature of experiment [5]: Quantitative High-Throughput drug screen in 47 multiple myeloma cell lines against the NCATS MIPE library collection: KMS34_JCRB cell viability assay (AID 1918985). Also: nearly all actives have a fitted effect of over 40% in size. A digest of the protocol:
as §1

The nature of experiment [6]: Quantitative High-Throughput drug screen in 47 multiple myeloma cell lines against the NCATS MIPE library collection: OCIMY7_PLB cell viability assay (AID 1918987). Also: nearly all actives have a fitted effect of over 65% in size. The settings on record: OCI-MY7 myeloma viability, CellTiter-Glo ATP, 48 h; viability (% of DMSO): at 45.8 µM (top of the series). The method in brief:
as §1
Background: ATP-based viability assays read luminescence as a measure of living cells.

Experiment [7] is described as follows: Quantitative High-Throughput drug screen in 47 multiple myeloma cell lines against the NCATS MIPE library collection: OCIMY5_PLB cell viability assay (AID 1918988). Also: nearly all actives have a fitted effect of over 65% in size. The method in brief:
as §1

Experiment [8] is described as follows: Quantitative High-Throughput drug screen in 47 multiple myeloma cell lines against the NCATS MIPE library collection: OPM1_PLB cell viability assay (AID 1918989). Also: nearly all actives have a fitted effect of over 40% in size. The method in brief: as §1
A short description of experiment [9]: Quantitative High-Throughput drug screen in 47 multiple myeloma cell lines against the NCATS MIPE library collection: SKMM1_PLB cell viability assay (AID 1919863). Also: nearly all actives have a fitted effect of over 35% in size. The settings on record: SKMM1 myeloma viability, CellTiter-Glo ATP, 48 h; viability: hits give low values. A digest of the protocol: as §1
A short description of experiment [10]: Quantitative High-Throughput drug screen in 47 multiple myeloma cell lines against the NCATS MIPE library collection: LP1_DSMZ cell viability assay (AID 1918982). Also: nearly all actives have a fitted effect of over 35% in size. The method in brief: as §1
Potency is read from the fitted curve at half-maximal effect.

Turning to `N#Cc1c(NC(=O)c2cccc3ccccc23)sc2c1CCCC2`, the Potency was 1050 nM (active) in [1]; 743 nM (active) in experiment [2]; 469 nM (active) in [3]; 296 nM (active) in experiment [4]; 296 nM (active) in experiment [5]; 187 nM (active) in experiment [6]. Further, the Potency was 187 nM (active) in experiment [7], 469 nM (active) in [8] and 526 nM (active) in experiment [9].

With `O=C(NCc1ccccc1)[C@H](Cc1ccccc1)NC(=O)[C@@H]1O[C@@H]1C(=O)NCCc1ccc(O)cc1`, the Potency in experiment [1] is 1180 nM (active); in experiment [2] it was 10500 nM (active); in experiment [4], 16600 nM (active). Besides, the Potency result in experiment [3] and in experiment [6] was “inactive” each time. In addition, in [9], the viability (in general, a read-out of living cells in per cent, often relative to untreated cells) is 128%.

With `COc1cc([C@@H]2c3cc4c(cc3[C@@H](O[C@@H]3O[C@@H]5CO[C@@H](c6cccs6)O[C@@H]5[C@H](O)[C@@H]3O)[C@H]3COC(=O)[C@H]23)OCO4)cc(OC)c1O`, the Potency is 59 nM (active) in experiment [1]; 74.3 nM (active) in [2]; 2640 nM (active) in [3]; 833 nM (active) in [4]; 1870 nM (active) in experiment [5]; 1660 nM (active) in experiment [7]. Besides, the Potency in experiment [9] was 5260 nM (active).

Turning to `CCOC(=O)[C@@H](N)Cc1ccc(-c2cc(O[C@H](c3ccc(Cl)cc3-n3ccc(C)n3)C(F)(F)F)nc(N)n2)cc1`, the Potency in [1] was 2960 nM (active); in [2], 14800 nM (active); in experiment [3], 20900 nM (active); in experiment [4] it was 10500 nM (active); in experiment [5], 16600 nM (active); in experiment [6] it was 11800 nM (active). Also, the results for the Potency in experiment [7], in [8] and in experiment [9] were 18700 nM (active), 23500 nM (active) and 23500 nM (active), respectively.

For `Cn1cc(-c2cnn3c(N)c(Br)c([C@H]4CCCNC4)nc23)cn1`, the Potency is 332 nM (active) in experiment [1]; 209 nM (active) in experiment [2]; 13200 nM (active) in experiment [3]; 59 nM (active) in [4]; 935 nM (active) in experiment [5]; 1180 nM (active) in [6]. The Potency was 332 nM (active) in experiment [7] and 833 nM (active) in experiment [8].

`Cc1cc(Nc2ncc3c(n2)N(C)C(=O)N(c2cc(NC(=O)c4cccc(C(F)(F)F)c4)ccc2C)C3)n(C)n1`: the Potency in experiment [1] was 935 nM (active); in [2] it was 1320 nM (active); in experiment [3] it was 1320 nM (active); in experiment [4], 1320 nM (active); in experiment [6], 526 nM (active); in experiment [7] it was 935 nM (active). In experiment [8], the Potency is 235 nM (active).

`CN(C)c1ccc(C(=O)NCCCCCCC(=O)NO)cc1`: the Potency in [1] was 833 nM (active); in experiment [2], 590 nM (active); in experiment [3] it was 935 nM (active); in [4], 83.3 nM (active); in [5], 662 nM (active); in experiment [6], 590 nM (active). In addition, the Potency in experiment [8] was 296 nM (active); in experiment [9] it was 1480 nM (active).

For `NC(=O)N1CCC(CC(=O)N2CCC([C@H]3c4ncc(Br)cc4CCc4cc(Cl)cc(Br)c43)CC2)CC1`, the Potency in [1] was 16600 nM (active); in [2], 20900 nM (active); in [3], 18700 nM (active); in experiment [4] it was 4180 nM (active); in experiment [5], 20900 nM (active); in experiment [6] it was 743 nM (active). Further, the Potency is 9350 nM (active) in experiment [7], 23500 nM (active) in [8] and 18700 nM (active) in experiment [9].

Take `CC1(C)O[C@@H]2C[C@H]3[C@@H]4CCC5=CC(=O)C=C[C@]5(C)[C@@H]4[C@@H](O)C[C@]3(C)[C@]2(C(=O)CO)O1`: the Potency in experiment [1] was 296 nM (active); in experiment [10], 16.6 nM (active); in experiment [7] it was 118 nM (active); in experiment [8], 7430 nM (active). Moreover, the Potency entry in experiment [2] is “inactive”. Besides, in experiment [9], the viability is 142%.

Take `Nc1ncn([C@@H]2O[C@H](CO)[C@@H](O)[C@@H]2O)c(=O)n1`: the Potency in [1] was 18700 nM (active); in [2] it was 14800 nM (active); in experiment [3] it was 20900 nM (active); in experiment [4], 5900 nM (active); in [5], 11800 nM (active); in experiment [6], 3720 nM (active). In addition, the figures for the Potency in experiment [7], in experiment [8] and in experiment [9] were 9350 nM (active), 11800 nM (active) and 13200 nM (active), respectively.

In the case of `COC(=O)C1C2CC3c4[nH]c5cc(OC)ccc5c4CCN3CC2CC(OC(=O)c2cc(OC)c(OC)c(OC)c2)C1OC` (centres undefined), the Potency in experiment [1] was 14800 nM (active); in experiment [2], 13200 nM (active); in experiment [3], 14800 nM (active); in [6] it was 16600 nM (active); in experiment [7], 16600 nM (active); in experiment [8], 23500 nM (active).

Regarding `CC(=O)OCC(=O)[C@@]12N=C(C)O[C@H]1C[C@H]1[C@@H]3CCC4=CC(=O)C=C[C@]4(C)[C@@H]3[C@@H](O)C[C@@]12C`, the Potency in experiment [1] is 5900 nM (active). The Potency result in experiment [2], in experiment [3] and in experiment [5] was “inactive” in each case. Also, in experiment [9], the viability is 135%.

With `CCc1c(O)cc(O)c(C(=O)c2ccc(OCCN3CCOCC3)c(OC)c2)c1CC(=O)N(CCOC)CCOC`, the Potency in [1] is 1480 nM (active); in experiment [2] it was 1180 nM (active); in experiment [3] it was 1180 nM (active); in [5], 1660 nM (active); in [6], 3320 nM (active); in [7], 469 nM (active). In addition, the Potency in [9] is 1320 nM (active).

Regarding `O=C(NC1CC1)c1cccc(-c2ccc3c(NC(=O)C4CC4)n[nH]c3c2)c1`, the Potency was 332 nM (active) in [1]; 1480 nM (active) in experiment [2]; 10500 nM (active) in [3]; 20900 nM (active) in [5]; 7430 nM (active) in experiment [6]; 332 nM (active) in experiment [7]. For the same compound, the Potency in [8] was 14800 nM (active). In [4], the Potency result was “inactive”.
